# Results: PubChem BioAssay AID1159580 (chemical genetic matrix, 2015)
# Screen size: about 5,500 compounds; about 2,000 (36%) were called active. Another 18% or so got no clear call; they are omitted. The list shows a part of the results. Unmarked numbers belong to inactive results. Cut-off read from the data, not from the text of the source: active = normalized growth mostly below about 0.91 (no sharp cut-off); inconclusive = no clear call, values can overlap the other calls; inactive = mostly above about 0.92.
# Test: chemical genetic growth profiling, strain panel (AID 1159580);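 note: tested at 20 µM; growth read once vehicle control cultures reached saturation at 30 °C; 1 = growth at the plate median or of vehicle wells; lower values mean less growth of the strain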
# Conditions: growth OD
# [1] = S. cerevisiae deletion strains, locus YAL013W, strain DEP1, active compounds read low
# [2] = S. cerevisiae deletion strains, locus YJR075W, strain HOC1, active compounds read low
# [3] = S. cerevisiae deletion strains, locus YNL322C, strain KRE1, active compounds read low
# [4] = S. cerevisiae deletion strains, locus YPL055C, strain LGE1, active compounds read low
compound,measurement,setting,value
Cc1ccc(OS(=O)(=O)c2ccc(C#N)cc2)c(Br)c1,normalized growth,[1],0.954
same,normalized growth,"S. cerevisiae deletion strains, locus YBR229C, strain ROT2, active compounds read low",1
same,normalized growth,"S. cerevisiae deletion strains, locus YDL101C, strain DUN1, active compounds read low",0.954
same,normalized growth,"S. cerevisiae deletion strains, locus YDR150W, strain NUM1, active compounds read low",0.973
same,normalized growth,"S. cerevisiae deletion strains, locus YEL061C, strain CIN8, active compounds read low",0.934
same,normalized growth,"S. cerevisiae deletion strains, locus YGR078C, strain PAC10, active compounds read low",0.976
same,normalized growth,"S. cerevisiae deletion strains, locus YHR030C, strain SLT2, active compounds read low",0.62 (active)
same,normalized growth,"S. cerevisiae deletion strains, locus YJL187C, strain SWE1, active compounds read low",1.02
same,normalized growth,"S. cerevisiae deletion strains, locus YJR043C, strain POL32, active compounds read low",0.979
same,normalized growth,[2],0.953
same,normalized growth,"S. cerevisiae deletion strains, locus YLR039C, strain RIC1, active compounds read low",0.712 (active)
same,normalized growth,"S. cerevisiae deletion strains, locus YLR058C, strain SHM2 (second series), active compounds read low",0.997
same,normalized growth,"S. cerevisiae deletion strains, locus YLR085C, strain ARP6, active compounds read low",0.784
same,normalized growth,"S. cerevisiae deletion strains, locus YLR262C, strain YPT6, active compounds read low",0.796 (active)
same,normalized growth,"S. cerevisiae deletion strains, locus YML094W, strain GIM5, active compounds read low",0.957
same,normalized growth,"S. cerevisiae deletion strains, locus YMR219W, strain ESC1, active compounds read low",0.985
same,normalized growth,"S. cerevisiae deletion strains, locus YMR263W, strain SAP30, active compounds read low",0.966
same,normalized growth,"S. cerevisiae deletion strains, locus YNL128W, strain TEP1, active compounds read low",0.969
same,normalized growth,"S. cerevisiae deletion strains, locus YNL153C, strain GIM3, active compounds read low",0.96
same,normalized growth,"S. cerevisiae deletion strains, locus YNL298W, strain CLA4 (second series), active compounds read low",0.881
same,normalized growth,[3],0.981
same,normalized growth,"S. cerevisiae deletion strains, locus YNR030W, strain Alg12, active compounds read low",0.918
same,normalized growth,"S. cerevisiae deletion strains, locus YOL006C, strain TOP1, active compounds read low",0.765
same,normalized growth,[4],0.936
same,normalized growth,"S. cerevisiae deletion strains, locus YPL241C, strain CIN2, active compounds read low",0.927
same,normalized growth,"S. cerevisiae deletion strains, locus YPR135W, strain CTF4, active compounds read low",0.628 (active)
same,normalized growth,"S. cerevisiae strains, strain wild type, active compounds read low",0.907 (active)
NNC(N)=O,normalized growth,[1],1.03
same,normalized growth,"S. cerevisiae deletion strains, locus YAL040C, strain CLN3, active compounds read low",1.01
same,normalized growth,"S. cerevisiae deletion strains, locus YCL061C, strain MRC1 (second series), active compounds read low",1.01
same,normalized growth,"S. cerevisiae deletion strains, locus YDR363W, strain ESC2, active compounds read low",1.02
same,normalized growth,"S. cerevisiae deletion strains, locus YER002W, strain NOP16, active compounds read low",1.01
same,normalized growth,"S. cerevisiae deletion strains, locus YGR229C, strain SMI1, active compounds read low",1.03
same,normalized growth,[2],1.02
same,normalized growth,"S. cerevisiae deletion strains, locus YMR307W, strain GAS1, active compounds read low",0.998
same,normalized growth,"S. cerevisiae deletion strains, locus YNL175C, strain NOP13, active compounds read low",1.01
same,normalized growth,"S. cerevisiae deletion strains, locus YNL197C, strain WHI3, active compounds read low",1
same,normalized growth,"S. cerevisiae deletion strains, locus YNL224C, strain SQS1, active compounds read low",1
same,normalized growth,[3],1.03
same,normalized growth,"S. cerevisiae deletion strains, locus YOR083W, strain WHI5 (second series), active compounds read low",1
same,normalized growth,[4],1.05
